These results are taken from PubChem BioAssay (NCI).

The structures appear in SMILES notation. This is part of a sample that, as a whole, favours compounds with a hit. Of some 83,000 tested, about 20% had one in any assay.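 Activity criterion: percent growth below 10, measured after cells in 96-well plates were exposed to a single compound concentration for 48 hours.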 Unmarked numbers belong to inactive results. Activity calls are given as the source filed them.

This experiment has as its system HL-60(TB) leukemia. Put plainly: NCI-60 one-dose screen, 48 h (100 = growth as untreated, 0 = no growth, -100 = all killed). Conditions: 10 µM unless noted.
For the molecule `COc1ccc(-c2nc3cc(C)ccc3n2CC(=O)N=Nc2c(O)[nH]c3ccc(Cl)cc23)cc1`, the growth was 41.1%. On to `N/C(=N\N=C\c1ccc([N+](=O)[O-])cc1)c1c(N)nc(=S)[nH]c1-c1ccc(Cl)cc1Cl`, for which the growth was 103%. Under `Cc1ccc2c(N)c(C(=O)Nc3ccc(OC(F)(F)F)cc3)sc2n1` stands 61.6%. Under `COc1cc(/C=C/C(=O)c2ccc(NC(=O)CN3C(=O)NC(C)(c4ccccc4)C3=O)cc2)cc(OC)c1OC` (stereo unspecified) stands -11.5% (active); under `Cc1ccc(C(=O)Nc2ccc(-n3c(C)nc4c(cnn4-c4ccccc4)c3=O)cc2)cc1`, 51.4%. Consider `CCS(=O)(=O)N1CCCC(C(=O)Nc2nc3ccc(NC(=O)c4ccc(F)c(OC)c4F)cc3s2)C1` (stereo unspecified), for which the growth was 53.9%.

With `O=C(CN1CCN(c2ncnc3c2cnn3-c2ccccc2)CC1)Nc1nncs1`, the growth was -45.5% (active). Next, `C=C1CCC2C3(C)COC(c4cccc(F)c4)OC3CCC2(C)C1CC(O)C1=CCOC1=O` (stereo unspecified): 66.7%; `O=C(NO)c1ccc(CN2CCN(c3nc(-c4ccccc4)c4ccccc4n3)CC2)cc1`: 7.7% (active); `Cn1cc(-c2cc3nc(-c4cn(C)c5ncc(Br)cc45)cc(N)n3n2)c2cc(F)ccc21`: 1.38% (active). Under `C/C(=N/O)c1ccc(NC(=O)CSc2nnc(-c3ccc4nc(-c5ccc(Cl)cc5)[nH]c4c3)o2)cc1` stands 81.8%.

Turning to `O=C1c2cccc3c(N4CCN(Cc5ccccc5)CC4)ccc(c23)C(=O)N1c1cccc(-c2nn(-c3ccccc3)cc2-c2nc3ccccc3s2)c1`, the growth was 105%.

As for `COc1cc(NC(=O)CSc2nnc(-c3ccc(-c4nc5ccc(Cl)cc5[nH]4)cc3)o2)cc(OC)c1OC`, the growth is 8.77% (active). Turning to `COc1ccc(NC(=O)Cn2c(/C=C/c3ccc(N(C)C)cc3)nc3ccccc3c2=O)cc1`, the growth is 82.2%.

For `CC(C)C1=C[C@@]23CC[C@@H]4[C@](C)(CCC[C@]4(C)C(=O)NCc4ccccc4)[C@H]2C[C@@H]1[C@H]1C(=O)CCC(=O)[C@H]13`, the growth is 53.5%. Under `O=C(Nc1cccc([N+](=O)[O-])c1)Nc1cccc([N+](=O)[O-])c1` stands 92.4%; under `CC(=O)Nc1cccc(-c2nc3cc(-c4ccc(O)cc4)ccc3n2C)c1`, 20.7%; under `O=C(c1ccc(Cl)cc1)C1[C@H](c2ccccc2Br)[C@@H](c2ccccc2)NC12C(=O)Nc1ccc(Cl)cc12` (stereo partly specified), 32%. Under `O=C(c1ccc(Cl)cc1)C(c1c[nH]c2ccccc12)c1c[nH]c2ccccc12` stands -26.2% (active); under `O=[N+]([O-])c1ccc(-c2nc(-c3ccccc3)c(-c3ccccc3)n2-c2ccc(S(=O)(=O)Nc3ncccn3)cc2)cc1`, 38.2%; under `CCCCNC(=S)Nc1ccc(OCc2nc3ccc(Cl)cc3[nH]2)cc1`, 13%. Next, `COc1ccc(NC(=O)Cn2c(/C=C/c3cccc(Br)c3)nc3ccccc3c2=O)cc1`: 92.9%; `O=C(Nc1ccc(-c2ccc3c(c2)NC(=O)/C3=C\c2ccc[nH]2)cc1)Nc1ccc(Cl)c(C(F)(F)F)c1`: 4.76% (active).

Take `CCCCNc1ccc2c3c(cccc13)C(=O)N(NCC(O)COc1ccc3c(C)cc(=O)oc3c1)C2=O` (stereo unspecified): the growth was 100%. Under `COc1ccc(-c2nc(Nc3ccccc3S(N)(=O)=O)c3ccccc3n2)cc1` stands 88.5%.

As for `CC1(c2cc3cc(Br)ccc3oc2=O)NC(=O)c2c(/C=C/C(=O)OC3CC4CCC3(C)C4(C)C)cccc2N1` (stereo unspecified), the growth is 48.9%.
